Assay outcomes: PubChem, several laboratories
rCAG binder = r(CAG) repeat RNA binding | inhibition, % at 3 µM | TO-PRO-1 dye displacement fluorescence | 370,000 compounds, 1.3% hits;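 active = inhibition above the plate cutoff, the mean of all test compounds on that plate plus 3 SD, cut at about 35% in these data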;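 note: 0% = DMSO alone and 100% = 100 µM mitoxantrone as full dye displacement; higher means more dye released from RNA so lower well fluorescence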
Myeloid diff MLP = promotes myeloid progenitor differentiation | ER-HoxA9 myeloid progenitors, lysozyme-GFP differentiation, flow cytometry | calls only at 10 µM | 360,000 compounds, 1% hits;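 active = normalized GFP-positive differentiation at or above the plate's own cutoff, the solvent-only control mean plus 3 SD; inconclusive = no clear call, values can overlap the other calls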;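 note: cells exposed to compound for four days before flow analysis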
FAS TE block = blocks the thioesterase domain of human fatty acid synthase | 360,000 compounds, 0.67% hits | recombinant FAS-TE, OMFH fluorogenic substrate, fluorescence endpoint | inhibition, % at 15 µM;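 active = compounds whose normalised, plate-corrected inhibition of enzyme fluorescence in the single-dose primary screen is 50% or more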;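 note: 0% = DMSO with enzyme and 100% = substrate without enzyme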
MPTP inh = permeability transition pore inhibition | 360,000 compounds, 1.4% hits | AID 602449 | inhibition, % at 10 µM | isolated mouse mitochondria, Ca2+ swelling absorbance, 30 min;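 active = inhibition of 50% or more, scaled per plate between neutral and stimulator controls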;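 note: 0% = DMSO wells given calcium and 100% = 1 mM EGTA wells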
GRIN3A LBD mod = modulates the human NR3A ligand-binding domain. NR3A LBD differential scanning fluorimetry, Tm shift; 0% = protein alone, 100% = glycine-bound protein. Tm shift relative to glycine control, % at 25 µM. 340,000 compounds, 2.5% hits. AID 1259313;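 active = melting temperature shift of at least 10% of the positive control shift, at one fixed dose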
MPTP counter = mitochondrial membrane potential, counter-screen. shares compounds with MPTP inh. 5,000 compounds, 78% hits. inhibition, % at 10 µM. AID 624504. isolated mitochondria, Rhodamine 123 fluorescence; in the data active = inhibition above about 22%;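 note: 0% = DMSO vehicle and 100% = positive control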
MPTP swell DR = dose response confirmation of mitochondrial permeability transition pore inhibitors. isolated mitochondria swelling, absorbance. AID 651561. IC50, µM. shares compounds with MPTP inh. 780 compounds, 58% hits; in the data active = IC50 below about 20 µM
MPTP cs DR = active in counter-screen for permeability transition pore inhibitors; AID 651564; IC50, µM; shares compounds with MPTP inh; 780 compounds, 49% hits; isolated mitochondria counterscreen, fluorescence read-out; in the data active = IC50 below about 80 µM
An asterisk follows results filed as active; i = inactive; ? = inconclusive; · = no result given. Sampled rows, rich in hits. Any-hit rate of the full collection: about 5.7%.

SMILES	rCAG binder	Myeloid diff MLP	FAS TE block	MPTP inh	GRIN3A LBD mod	MPTP counter	others
NNC(=O)Cc1csc(-c2ccccc2)n1	-1	i	-2	-3	-2	·
CCOCCCNC(=O)C(NC(=O)Cc1cccs1)c1ccccc1 (centres undefined)	-3	·	-1	-1	2	·
O=C(CSc1nc2ccccc2o1)Nc1nc2c(s1)CCCC2	3	i	18	84*	-2	64*
S=C(Nc1ccc(Br)cc1)NC1CCCC1	0	i	-5	95*	-3	97*
COc1ccc(CC(=O)OC(C)C(=O)NCc2ccc3c(c2)OCO3)cc1OC (centres undefined)	-2	i	-8	1	-2	·
COC(=O)c1ccc(NC(=O)c2ccc(NS(=O)(=O)c3cccc4cccnc34)cc2)cc1	·	i	11	2	3	·
CC(C)Cn1c(N)c(C(=O)COC(=O)c2ccc(O)cc2O)c(=O)n(C)c1=O	9	i	0	-1	-1	·
Cc1ccc(S(=O)(=O)N2[C@@H](c3ccc(Br)cc3)C(C(=O)O)=CC[C@H]2c2cccc(Cl)c2)cc1	14	i	13	1	-8	·
O=C(Nc1cccnc1)Nc1cc(Cl)cc(Cl)c1	10	i	6	89*	21*	98*
C#CCNC(=O)C[C@H]1C[C@@]2(C(=O)OC)C(=C[C@H](C(C)C)O[C@@H]2C2CC2)N(Cc2ccc(Cl)cc2Cl)C1=O	1	·	·	·	·	·
FC(F)(F)c1cc(-c2ccccc2)nc(N2CCCCC2)n1	-1	i	21	67*	-2	-2	MPTP swell DR=i;MPTP cs DR=>80
Cc1cccc(C(=O)NC(=S)NNC(=O)COc2c(C)cccc2C)c1	8	i	0	87*	-7	-7	MPTP swell DR=6.7*;MPTP cs DR=39*
Nc1[nH]c(C(=O)c2ccccc2)c(-c2ccc(F)cc2)c1C(=O)c1c[nH]c2ccccc12	13	·	·	·	·	·
CC(=O)c1c(C)[nH]c(C(=O)OCC(=O)Nc2cccc(S(=O)(=O)N3CCCC3)c2)c1C	12	i	0	62*	-24	61*
Cc1sc2ncnc(N3CCN(S(=O)(=O)c4ccc(C(C)(C)C)cc4)CC3)c2c1C	4	i	28	100*	3	100*
CCn1nccc1C(=O)Nc1ccc(Cl)cn1	-1	i	-7	-2	2	·
C=CS(=O)(=O)N[C@@H](CSSC[C@H](NS(=O)(=O)C=C)C(=O)OC)C(=O)OC	0	·	·	·	·	·
CC(=O)N1CCN(c2cc(N3CCCC3)c(F)cc2[N+](=O)[O-])CC1	-5	i	6	0	-2	·
O=C(NCCN1CCN(Cc2ccccc2)CC1)Nc1cc(Cl)cc(Cl)c1	-4	i	9	85*	-1	96*
CC1CCCCC1NS(=O)(=O)c1ccc(S(=O)(=O)NCc2ccncc2)cc1 (centres undefined)	·	·	·	·	-3	·
CC(NC(=O)C1CCN(S(=O)(=O)c2cc([N+](=O)[O-])ccc2Cl)CC1)c1ccccc1 (centres undefined)	0	i	22	4	3	·
CSc1ccccc1CNc1nc(NCC2CC2)nc2ccsc12	1	?	10	91*	·	102*
CC(C)(C)c1ccc(-c2cn(-c3ccc(Br)cc3)c3[n+]2CCCS3)cc1	4	i	-5	53*	-2	99*
CC(=O)Nc1cc2oc3ccccc3c2cc1[N+](=O)[O-]	4	i	-3	-1	0	·
CCN(CC)CCNC(C(=O)Nc1ccc([N+](=O)[O-])cc1Br)c1ccccc1 (centres undefined)	-1	i	7	61*	-2	-2	MPTP swell DR=>100;MPTP cs DR=>80
SMILES	rCAG binder	Myeloid diff MLP	FAS TE block	MPTP inh	GRIN3A LBD mod	MPTP counter	others
COc1ccccc1N(CC(=O)N/N=C/c1c(O)ccc2ccccc12)S(C)(=O)=O	14	i	7	6	-4	·
Cc1[nH]n(-c2ccc(Cl)cc2)c(=O)c1/C=N/c1nnc(-c2ccccc2)s1	9	i	14	104*	-5	43*
O=C(Nc1ccc(F)cc1)c1sccc1SCc1cccc(C(F)(F)F)c1	0	i	42	2	0	·
Cc1cc2nc(C)n(CCCNC(=O)Nc3cccc4ccccc34)c2cc1C	-6	i	15	88*	-3	91*
Cc1nc2ccc(NS(=O)(=O)c3ccc(Br)cc3)cc2s1	10	i	5	81*	-13	99*
Cc1ccc(OCC(=O)N2N=C(c3ccc(Cl)cc3)CC2c2ccco2)c([N+](=O)[O-])n1 (centres undefined)	0	i	17	-1	-5	·
O=C(Nc1nnc(C(F)(F)F)s1)c1ccc(Br)s1	5	i	-3	78*	0	75*
O=c1[nH]c2cc3c(cc2cc1CN(Cc1ccco1)C(=S)NCCCN1CCOCC1)OCCO3	1	i	-2	2	0	·
Cc1cccc(N(O)C(=O)Nc2cccc(Cl)c2)c1	2	i	-161	64*	-6	84*
Cc1nc2ccc(S(=O)(=O)NCC(=O)NCc3ccccc3Cl)cc2s1	2	·	·	·	·	·
Nc1ccccc1N=Cc1ccc(-c2cccc(Cl)c2)o1	20	i	25	67*	22*	66*
CCOc1cc(CNCCO)cc(Br)c1OCc1ccc(Cl)cc1	10	i	-10	90*	-3	-23	MPTP swell DR=3.8*;MPTP cs DR=61*
COc1ccc(-c2csc(NC(=O)CSc3nc(SC)ns3)n2)cc1	16	i	22	65*	7	74*
CCN(CC)CCn1c(=N)n(CC(O)COc2cccc(C)c2)c2ccccc21 (centres undefined)	11	i	1	71*	-2	-4	MPTP swell DR=4.5*;MPTP cs DR=66*
COCC1CCCN(C(=O)c2cc(COc3ccc4ncccc4c3)on2)C1 (centres undefined)	-9	i	-4	95*	2	97*
COc1ccc(C(=O)Nc2ccc(Cl)c(S(=O)(=O)Nc3ccccc3OC)c2)cc1	11	i	26	55*	3	70*
Cc1cc2[nH]c(=O)cc(-c3ccccc3)n2n1	1	i	-6	0	0	·
Cc1cc(N2CCCCC2)nc(NCc2ccccc2)n1	7	i	-39	55*	0	88*
O=C(C1CC1)N1N=C(c2ccc(Cl)cc2)CC1(O)C(F)(F)F (centres undefined)	-4	i	6	0	-4	·
CC(=NNC1=NCCN1)c1cnn(C2=NCCN2)c1C	3	i	-4	0	·	·
CCOC(=O)c1c(C)[nH]c(C)c1C(=O)COC(=O)c1ccc(OC)c(OC)c1	-3	i	-8	0	0	·
CC(=O)Oc1c(I)cc(I)cc1C(=O)Nc1ccc(Cl)cc1	22	i	33	70*	16*	69*
